Results filed as inconclusive are left out. Unless noted, calls come from the whole dose curve; as a rule, active = well fitted curve in either direction with a large enough effect (not every such curve was filed as active); inconclusive = small, poorly fitted or top-dose-only effect, or another doubt; inactive = flat fitted curve, though single readings scatter.
Assays:
[1] = AP1 Signaling Pathway (AID 357); conditions: ME-180 AP-1-bla reporter, EGF-induced, beta-lactamase ratio, 5 h; at 17.2 µM (top of the series) unless noted;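 note: ME-180 reporter cells stimulated with EGF at its EC50 level; % is set by controls: 0 for no effect and ±100 for the full control effect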
How it was run: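 Read-out was the 460nm/530nm emission ratio (excitation 405nm) after CCF4 loading for 2.5 hours at room temperature. Cells carried an AP-1-driven beta-lactamase reporter, were stimulated with EC50 EGF plus compound for 5 hours, and AC50 values came from titrations.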

[2] = NFAT Signaling Pathway (AID 444); conditions: Jurkat NFAT-bla M1, carbachol, beta-lactamase ratio, 5 h; at 17.2 µM (top of the series) unless noted;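 note: carbachol stimulus at about its EC50 of 1 µM final; % is set by controls: 0 for no effect and ±100 for the full control effect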
How it was run: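 Jurkat cells with NFAT-driven β-lactamase reporter and co-expressed M1 receptor, stimulated with carbachol (final 1 uM, ~EC50), compound titration, 5 h at 37 °C. CCF4 loaded 1 h at RT; 460/530 nm ratio gave %activity and AC50.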

[3] = Stat Signaling Pathway (AID 446); conditions: ME-180 (cervical carcinoma) SIE beta-lactamase reporter, IL-6 stimulated, 5 h; at 17.2 µM (top of the series) unless noted;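 note: ME-180 cervical cancer cells given 40 pM IL-6 alongside compound; SIE-controlled beta-lactamase reporter measured as 460/530 nm FRET emission ratio; % is set by controls: 0 for no effect and ±100 for the full control effect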
How it was run: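 Normalization used AC90 stimulation (300 pM IL-6) and AC90 inhibition (125 nM pan-JAK inhibitor at 40 pM IL-6). The underlying signal is SIE-driven beta-lactamase in ME-180 cells after 5 h IL-6 exposure with compound.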

[4] = biological target: Glucocorticoid receptor (Homo sapiens) (UniProt P04150); assay: GR-GFP Redistribution (AID 450;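 active = compounds whose dose series gives a full or clear partial fitted curve of increased nuclear translocation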; note: potency is the fitted concentration of half-maximal effect)
Sequence of Glucocorticoid receptor (Homo sapiens) (P04150 whole entry, looked up): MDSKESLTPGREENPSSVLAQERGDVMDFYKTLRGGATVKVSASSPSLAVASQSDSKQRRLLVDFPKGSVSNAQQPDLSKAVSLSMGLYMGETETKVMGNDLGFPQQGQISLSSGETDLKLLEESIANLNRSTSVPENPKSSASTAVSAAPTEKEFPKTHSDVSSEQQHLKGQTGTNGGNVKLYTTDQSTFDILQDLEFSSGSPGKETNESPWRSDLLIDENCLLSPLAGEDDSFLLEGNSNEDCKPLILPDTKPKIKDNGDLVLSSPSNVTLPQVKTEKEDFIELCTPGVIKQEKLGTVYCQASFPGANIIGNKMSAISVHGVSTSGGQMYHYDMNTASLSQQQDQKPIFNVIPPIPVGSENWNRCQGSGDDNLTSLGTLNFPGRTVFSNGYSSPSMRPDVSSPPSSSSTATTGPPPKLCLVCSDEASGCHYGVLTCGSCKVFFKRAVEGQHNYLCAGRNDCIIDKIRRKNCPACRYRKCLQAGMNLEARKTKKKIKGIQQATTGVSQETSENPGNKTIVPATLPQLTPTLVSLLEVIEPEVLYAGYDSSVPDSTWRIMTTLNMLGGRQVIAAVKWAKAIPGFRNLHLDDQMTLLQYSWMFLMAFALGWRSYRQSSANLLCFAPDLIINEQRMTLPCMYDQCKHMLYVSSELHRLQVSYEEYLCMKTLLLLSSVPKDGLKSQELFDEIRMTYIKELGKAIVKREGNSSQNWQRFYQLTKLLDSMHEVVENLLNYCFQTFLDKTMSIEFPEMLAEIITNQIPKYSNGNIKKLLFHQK

Cc1nc(NCCCO)c(C#N)c2c1COC(C)(C)C2
inactive: activity change, negative = inhibition [1] -14.2% | activity change, negative = inhibition [2] 1.02% | activity, negative = inhibition [3] 1.39% | Potency [4] > 20.6 µM

CC(=O)/C(C#N)=C1\NC(=O)C(Cc2ccccc2Cl)S1 (stereo unspecified)
inactive: activity change, negative = inhibition [1] 8.76% | activity change, negative = inhibition [2] -3.03% | activity, negative = inhibition [3] -6.04% | Potency [4] > 20.6 µM

CCOC(=O)C(c1ccccc1)N1CCN(c2ccc(OC)cc2)CC1 (stereo unspecified)
inactive: activity change, negative = inhibition [1] -19.8% | activity change, negative = inhibition [2] 19.4% | activity, negative = inhibition [3] 4.69% | Potency [4] > 20.6 µM

CCCOc1cccc(C2/C(=C(/O)c3ccc(F)cc3)C(=O)C(=O)N2CCN(C)C)c1 (stereo unspecified)
inactive: activity change, negative = inhibition [1] 3.27% | activity change, negative = inhibition [2] 2.49% | activity, negative = inhibition [3] -0.187% | Potency [4] > 20.6 µM

CC(C)Oc1ccc(Cc2c(O)nc(NCCCN(C)C)[nH]c2=O)cc1
inactive: activity change, negative = inhibition [1] 9.78% | activity change, negative = inhibition [2] 3.21% | activity, negative = inhibition [3] 4.27% | Potency [4] > 20.6 µM

CCCc1[nH]n(-c2nc3ccccc3s2)c(=O)c1C=NCCN1CCOCC1
inactive: activity change, negative = inhibition [1] -6.38% | activity change, negative = inhibition [2] -13.8% | activity, negative = inhibition [3] -4.13% | Potency [4] > 20.6 µM

CCN(CC)CCNC(=O)c1ccccc1N
inactive: activity change, negative = inhibition [1] 4.21% | activity change, negative = inhibition [2] -28.8% | activity, negative = inhibition [3] 6.63% | Potency [4] > 20.6 µM

Clc1ccc(COc2ccccn2)c(Cl)c1
inactive: activity change, negative = inhibition [1] 10% | activity change, negative = inhibition [2] -8.68% | activity, negative = inhibition [3] 15.3% | Potency [4] > 20.6 µM

O=C(c1cncc(Br)c1)N1CCCc2ccccc21
inactive: activity change, negative = inhibition [1] 2.83% | activity change, negative = inhibition [2] -6.51% | activity, negative = inhibition [3] -1.14% | Potency [4] > 20.6 µM

Cn1c[n+](C)cc1/C=N/O
inactive: activity change, negative = inhibition [1] 6.85% | activity change, negative = inhibition [2] 4.23% | activity, negative = inhibition [3] -2.71% | Potency [4] > 20.6 µM

CN1C(=S)SC(N(O)C(=O)Nc2ccccc2)C1(C)C (stereo unspecified)
inactive: activity change, negative = inhibition [1] 1.19% | activity change, negative = inhibition [2] -13.4% | activity, negative = inhibition [3] 2.19% | Potency [4] > 20.6 µM

O=C(N(c1ccccc1)c1ccccc1)n1ccnc1
inactive: activity change, negative = inhibition [1] 7.1% | activity change, negative = inhibition [2] 10.9% | activity, negative = inhibition [3] 0.426% | Potency [4] > 20.6 µM

CCN(CC)CCN1C(=O)C(=O)/C(=C(/O)c2c(C)[nH]c(C(=O)OC)c2C)C1c1ccc(OC)cc1 (stereo unspecified)
inactive: activity change, negative = inhibition [1] 9.19% | activity change, negative = inhibition [2] 8.2% | activity, negative = inhibition [3] 9.4% | Potency [4] > 20.6 µM

COc1ccc(-n2ccc(=O)c3c2CCCC3=O)cc1
inactive: activity change, negative = inhibition [1] 1.82% | activity change, negative = inhibition [2] 1.88% | activity, negative = inhibition [3] 3.34% | Potency [4] > 20.6 µM

Source: PubChem BioAssay (NCATS)
